Experimental data from PubChem BioAssay (Tox21).
Activity calls are given as the source filed them. The call rests on the fitted dose curve.
On the % scale 0 is the no-effect control and ±100 the full control effect.

Each compound was assayed against Acetylcholinesterase (Homo sapiens) (UniProt P22303) (assay: Acetylcholinesterase (AChE) small molecule antagonists: enzyme-based qHTS assay with human liver microsomes (AID 1347399; further: nearly all actives have a fitted effect of over 60% in size)). Conditions: Potency: qHTS inhibition; outcome: qHTS inhibition; series mostly up to 115 µM; activity change, negative = inhibition: at the top concentration.
Acetylcholinesterase (Homo sapiens), sequence (P22303 whole entry, looked up): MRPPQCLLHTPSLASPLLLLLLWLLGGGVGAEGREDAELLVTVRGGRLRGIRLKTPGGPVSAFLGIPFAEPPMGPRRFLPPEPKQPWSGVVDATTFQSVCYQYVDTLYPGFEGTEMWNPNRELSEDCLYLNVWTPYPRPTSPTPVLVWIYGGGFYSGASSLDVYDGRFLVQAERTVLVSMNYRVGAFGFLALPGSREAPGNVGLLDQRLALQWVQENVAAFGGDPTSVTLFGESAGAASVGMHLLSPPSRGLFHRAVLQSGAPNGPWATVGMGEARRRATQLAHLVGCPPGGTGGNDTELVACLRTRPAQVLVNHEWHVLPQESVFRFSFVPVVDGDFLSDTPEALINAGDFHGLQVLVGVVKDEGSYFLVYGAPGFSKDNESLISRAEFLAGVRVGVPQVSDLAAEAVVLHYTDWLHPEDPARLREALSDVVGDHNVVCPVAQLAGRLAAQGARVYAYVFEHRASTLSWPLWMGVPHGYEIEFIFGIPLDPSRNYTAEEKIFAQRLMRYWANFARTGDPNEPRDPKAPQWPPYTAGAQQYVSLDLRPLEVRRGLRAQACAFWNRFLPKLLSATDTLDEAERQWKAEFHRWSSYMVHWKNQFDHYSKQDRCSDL
Summary of the method: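 Recombinant human AChE (50 mU/mL in the enzyme mix) and human liver microsomes (0.25 mg/mL final) were preincubated with compound and NADPH (0.25 mg/mL final) for 30 min at 37 C. Acetylthiocholine/DTNB was then added; thiocholine was read colorimetrically after 10 min at room temperature.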
For `Cn1cc(S(C)=O)c(=O)c2ccc(F)cc21` (stereo not given), the “activity change, negative = inhibition” value was 2.85% [at 53 µM] (inactive). For `CCCCCC1=CCCC1=O`, the Potency was “inactive”. In the case of `NC(N)=NCCN1CCCCCCC1`, the activity change, negative = inhibition was -0.084% [at 0.435 µM] (inactive). `CCCCCCCCCCCC(=O)N(C)CC(=O)O` was tested, and the Potency was “inactive”. For `COC(C)(C)OC`, the “activity change, negative = inhibition” value was -0.345% (inactive). With `NC(=O)c1cn(Cc2c(F)cccc2F)nn1` the “activity change, negative = inhibition” value was -2.27% [at 53 µM] (inactive). For `COc1cc2c(cc1N)oc1ccccc12`, the “activity change, negative = inhibition” value was 0.507% (inactive). `CC(O)COc1ccccc1` (stereo not given) was tested, and the Potency was “inactive”. For `CS(=O)(=O)c1ccc([C@@H](O)[C@@H](CO)NC(=O)C(Cl)Cl)cc1`, the Potency was “inactive”. `CCCc1ccccc1O` was tested, and the “activity change, negative = inhibition” value was -2.53% (inactive). In the case of `Cc1c(C(N)=O)cc([N+](=O)[O-])cc1[N+](=O)[O-]`, the Potency was “inactive”. For `Cc1ccc2c(Cl)cc(Cl)c(O)c2n1`, the “activity change, negative = inhibition” value was -0.59% [at 53 µM] (inactive). For `CCOC(=O)CN1CCCC1=O`, the “activity change, negative = inhibition” value was -0.168% [at 53 µM] (inactive). With `Cc1ccc(N=Nc2c(O)c(C(=O)O)cc3ccccc23)c(S(=O)(=O)O)c1` the “activity change, negative = inhibition” value was 3.39% [at 53 µM] (inactive). `Cc1cc(C)cc(O)c1` was tested, and the Potency was “inactive”. With `CC1=CC[C@@H]2C[C@H]1C2(C)C` the activity change, negative = inhibition was -3.81% [at 23.6 µM] (inactive). With `CC(CCO)CC(C)(C)C` (stereo not given) the Potency was “inactive”. `COc1cc(S(=O)(=O)Nc2ccccc2)c(OC)cc1N` was tested, and the “activity change, negative = inhibition” value was 0.14% (inactive). For `O=C(NCCN1CCOCC1)c1ccc(Cl)cc1`, the “activity change, negative = inhibition” value was -0.124% [at 53 µM] (inactive). `Cc1cc2nc(N)sc2cc1C` was tested, and the “activity change, negative = inhibition” value was -2.01% (inactive). In the case of `O=C[O][Al]([O]C=O)[O]C=O`, the “activity change, negative = inhibition” value was -0.917% (inactive). With `COc1cccc(OC)c1O` the “activity change, negative = inhibition” value was -9.04% (inactive). For `CC(=O)/C=C/C1C(C)=CCCC1(C)C` (stereo not given), the “activity change, negative = inhibition” value was -0.65% (inactive). `Cc1cc(O)c(C(C)(C)C)cc1Sc1cc(C(C)(C)C)c(O)cc1C` was tested, and the “activity change, negative = inhibition” value was 2.7% (inactive). With `O=[N+]([O-])c1ccc2c(c1)Cc1ccccc1-2` the Potency was “inactive”.
